Results on 25 molecules are retold here after PubChem BioAssay (NCATS).

“And” between values parts separate entries of the source, which are not always exact repeats. Equal entries are not always repeated. Records with an inconclusive call do not appear. Some compounds were tested as several samples or in several runs, with calls that do not always agree. The source made the active and inactive calls. Calls follow the shape of the dose curve; as a rule, active = well fitted curve in the direction sought with a large enough effect; inconclusive = small, poorly fitted or top-dose-only effect, or another doubt; inactive = no such curve, though single readings can be large; an effect the other way counts as inactive or inconclusive.

For assay [1], the target named is Glutathione peroxidase 1 (Homo sapiens) (UniProt P07203). As to the kind of experiment: Primary qHTS Assay for Inhibitors of Recombinant Selenoprotein Glutathione Peroxidase 1 (GPX1) (AID 1845191). Also: nearly all actives have a fitted effect of over 65% in size. Also: potency is read from the fitted curve at half-maximal effect. As to activity, negative = inhibition: % is scaled to controls: 0 for no effect and ±100 for the full control effect. The method in brief:
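GR-coupled readout: NADPH consumption tracked by fluorescence, ex 340/em 450 nm, at t=0 and after 15 min at RT. Final mix 10 nM GPX1, 1 mM GSH, 0.5 mM CHP, 0.5 mM NADPH, 100 nM GR, 0.01% BSA, following 30 min enzyme–compound preincubation.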
In general terms: qHTS replaces the single test concentration by a dilution series.

For assay [2], the target named is Phospholipid hydroperoxide glutathione peroxidase GPX4 (Homo sapiens) (UniProt P36969). Briefly: Primary qHTS Assay for Inhibitors of Recombinant Selenoprotein Glutathione Peroxidase 4 (GPX4) (AID 1845192). Also: nearly all actives have a fitted effect of over 65% in size. Also: potency is read from the fitted curve at half-maximal effect. As to activity change, negative = inhibition: series mostly up to about 50 µM; % is scaled to controls: 0 for no effect and ±100 for the full control effect. Put shortly:
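Steps: GPX4 plus compound, 30 min RT; add GR/GSH/NADPH master mix; start with cumene hydroperoxide; read 340/450 nm fluorescence at 0 and 15 min. Finals were 200 nM GPX4, 1 mM GSH, 0.5 mM CHP, 0.5 mM NADPH, 100 nM GR.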

In assay [3] the target is Luciferin 4-monooxygenase (Photinus pyralis) (UniProt P08659). Briefly: Primary firefly luciferase (FLuc) qHTS assay for identification of artifact compounds. (AID 1845220). Also: nearly all actives have a fitted effect of over 60% in size.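 As to activity change, negative = inhibition: series mostly up to about 54 µM; plate controls were DMSO vehicle for no effect and no enzyme for full effect.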 Put shortly:
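Titrated compounds were incubated 15 min at RT, protected from light, with luciferin and ATP at 10 uM; reaction started with 10 nM FLuc, luminescence imaged at 5 min, and concentration-response fitted by Hill equation.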

A short description of assay [4]: Primary fluorescence-based thiol-reactive (MSTI) qHTS assay for identification of artifact compounds. (AID 1845221). Also: nearly all actives have a fitted effect of over 65% in size. Also: potency is read from the fitted curve at half-maximal effect.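 As to activity change, negative = thiol reactive: series mostly up to about 54 µM; thiol-reactive compounds lower the probe fluorescence signal.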 Put shortly:
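First, 4 uM MSTI in 2% DMSO/PBS pH 7.4 was dispensed; next, compounds were added; then plates sat 1 h at room temperature without light. Finally, emission at 598 nm was recorded.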

Assay [5] concerns Nanoluciferase (engineered Oplophorus gracilirostris luciferase). Briefly: Primary Nanoluciferase (NLuc) qHTS assay for identification of artifact compounds. (AID 1845222).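 Also: NLuc secreted into diluted conditioned medium of S16 cells; series mostly up to about 54 µM; 0% = DMSO and -100% = no enzyme.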 Put shortly:
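qHTS format, against NLuc in S16 cell-conditioned medium. Nano-Glo substrate 1:100 was added after 15 min at room temperature. Luminescence was taken after a further 5 min.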

Assay [6] is described as follows: Primary redox qHTS assay for identification of artifact compounds. (AID 1845223).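 Also: 0% = DMSO and 100% = reference compound.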 Put shortly:
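Redox-cycling detection via DTT (250 uM final) oxidation coupled to Amplex Red (25 uM)/HRP (250 mU/mL) in HBSS. 15 min preincubation plus 30 min after DTT, room temperature. Ex/Em 525/598 nm; 4-parameter Hill fit against DMSO and 10 uM DA3003.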

Chain of Phospholipid hydroperoxide glutathione peroxidase GPX4 (Homo sapiens) (P36969 whole entry, looked up): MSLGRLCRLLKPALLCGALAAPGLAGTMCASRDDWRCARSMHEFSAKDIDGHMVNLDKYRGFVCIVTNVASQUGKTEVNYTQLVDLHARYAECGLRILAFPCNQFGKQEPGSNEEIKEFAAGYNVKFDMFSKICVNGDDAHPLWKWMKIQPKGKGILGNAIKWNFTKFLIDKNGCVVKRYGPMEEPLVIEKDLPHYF
Chain of Glutathione peroxidase 1 (Homo sapiens) (P07203 whole entry, looked up): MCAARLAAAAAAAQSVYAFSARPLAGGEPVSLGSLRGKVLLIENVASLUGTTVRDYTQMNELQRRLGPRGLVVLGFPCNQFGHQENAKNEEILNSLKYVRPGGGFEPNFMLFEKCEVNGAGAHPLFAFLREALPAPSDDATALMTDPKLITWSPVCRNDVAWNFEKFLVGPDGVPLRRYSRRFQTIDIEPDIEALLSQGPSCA

For `C[C@@H](NC(=O)c1ccc(C#Cc2cccc(F)c2)cn1)C(C)(C)O`, the Potency entry in assay [1], in assay [2], in assay [3], in assay [4], in assay [5] and in assay [6] was “inactive” in each case.

Regarding `COc1cc(O)cc(OC2OC(CO)C(O)C(O)C2O)c1` (stereo not given), the Potency entry in assay [1], in assay [2], in assay [3], in assay [5] and in assay [6] was “inactive” throughout. In assay [4], the Potency is 9.47 µM (active).

For the molecule `CC(C)(C)Sc1c(CC(C)(C)C(=O)O)n(Cc2ccc(Cl)cc2)c2ccc(OCc3ccc4ccccc4n3)cc12`, the Potency result in assay [1], in assay [3], in assay [4], in assay [5] and in assay [6] was “inactive” in each case. Also, the Potency result in assay [2] is “inactive and 8.06 µM (active)”.

Turning to `Cc1ccc(C)c(NC(=O)[C@@H]2CCCN2S(=O)(=O)c2cccc3cccnc23)c1`, the Potency entry in assay [1], in assay [2], in assay [3], in assay [4], in assay [5] and in assay [6] was “inactive” throughout.

As for `C=C1C(=O)O[C@@H]2C3C(=C(C)[C@@H](O)[C@@H](OC(=O)/C(=C/C)COC(C)=O)[C@@H]12)C(=O)[C@H]1O[C@@]31C` (stereo not given in full), the Potency entry in assay [1], in assay [2], in assay [3], in assay [4], in assay [5] and in assay [6] was “inactive” each time.

`COC(=O)C1=CO[C@@H](O[C@@H]2O[C@H](CO)[C@@H](O)[C@H](O)[C@H]2O)[C@H]2[C@@H]1C=C[C@]21C=C([C@H](C)OC(=O)/C=C/c2ccc(O)cc2)C(=O)O1`: the Potency result in assay [1], in assay [2], in assay [3], in assay [4], in assay [5] and in assay [6] was “inactive” throughout.

For the molecule `NC(=O)c1ccccc1Nc1ccnc(Nc2cccc(O)c2)n1`, the Potency entry in assay [1], in assay [2], in assay [3], in assay [4], in assay [5] and in assay [6] was “inactive” throughout.

In the case of `CCOC(=O)C1(CCOc2ccccc2)CCN(Cc2ccc(O)c(Cl)c2)CC1`, the Potency result in assay [1], in assay [2], in assay [3], in assay [4], in assay [5] and in assay [6] was “inactive” in each case.

For the molecule `Cc1nc(C(=O)N2CCC[C@H]2Cc2nnc(-c3ccccc3)o2)c(-c2ccccc2F)s1`, the Potency result in assay [1], in assay [2], in assay [3], in assay [4], in assay [5] and in assay [6] was “inactive” throughout.

Consider `C=CC(=O)Nc1cccc(Nc2nc(Nc3ccc(NC4CN(CCF)C4)cc3OC)ncc2C(F)(F)F)c1`, for which the Potency result in assay [1], in assay [2], in assay [3], in assay [5] and in assay [6] was “inactive” each time. For the same molecule, in assay [4], the Potency was 2.38 µM (active).

Regarding `COc1ccc2c(NC(=O)Nc3cccc(C(F)(F)F)n3)ccnc2c1`, the Potency entry in assay [1], in assay [2], in assay [3], in assay [4], in assay [5] and in assay [6] was “inactive” each time.

As for `Fc1ccc(-c2nc(-c3c(F)cccc3F)[nH]c2-c2ccncc2)cc1`, the Potency entry in assay [1], in assay [2], in assay [3], in assay [4], in assay [5] and in assay [6] was “inactive” in each case.

On to `COc1c(C)cc(NC(=O)c2nn(Cc3ccc(F)cc3)c3c2CN(C(=O)c2ccc[nH]2)C[C@]3(C)C(N)=O)cc1C`, for which the Potency entry in assay [1] and in assay [2] was “inactive” in each case. Besides, the activity change, negative = inhibition in assay [3] was 2.65% [at 11.6 µM] (inactive). In assay [4], the activity change, negative = thiol reactive was 108% [at 11.5 µM] (inactive). In assay [5], the activity, negative = inhibition is 0.489% [at 11.6 µM] (inactive). Also, the redox activity (% of DA3003) in assay [6] is 7.9% [at 11.5 µM] (inactive).

Take `CN(C)c1ccnc2sc3c(=O)n(N4CCCCCC4)cnc3c12`: the Potency result in assay [1], in assay [2], in assay [3], in assay [4], in assay [5] and in assay [6] was “inactive” throughout.

With `CC(C)c1noc(C2CCN(c3ncnc(Nc4ccc(S(C)(=O)=O)cc4F)c3[N+](=O)[O-])CC2)n1`, the Potency entry in assay [1], in assay [2], in assay [3], in assay [4], in assay [5] and in assay [6] was “inactive” throughout.

Turning to `OC[C@H]1O[C@@H](OC/C=C/c2ccc(O)cc2)[C@H](O)[C@@H](O)[C@@H]1O`, the Potency result in assay [1], in assay [2], in assay [3], in assay [4], in assay [5] and in assay [6] was “inactive” throughout.

`CCCC(CCC)C(=O)Nc1ccn([C@@H]2O[C@H](CO)[C@@H](O)C2(F)F)c(=O)n1`: the Potency result in assay [1], in assay [2], in assay [3], in assay [4], in assay [5] and in assay [6] was “inactive” throughout.

As for `Nc1c(S(=O)(=O)c2ccccc2)c2nc3ccccc3nc2n1-c1ccc(F)cc1`, the Potency in assay [1] was 20.2 µM (active). The Potency entry in assay [2], in assay [3], in assay [4], in assay [5] and in assay [6] was “inactive” throughout.

Take `C=C1C(=O)O[C@@H]2[C@H]1CC[C@H](C)C(CCC(=O)O)C2(C)O` (stereo not given in full): the Potency entry in assay [1], in assay [2], in assay [3], in assay [4], in assay [5] and in assay [6] was “inactive” in each case.

For the molecule `CC(C)C[C@@H]1NC(=O)[C@@H](Cc2ccccc2)NC(=O)C(CCCCCC(=O)C2CO2)NC(=O)[C@@H]2CCCCN2C1=O` (stereo not given in full), the Potency entry in assay [1], in assay [2], in assay [3], in assay [4], in assay [5] and in assay [6] was “inactive” in each case.

On to `O[C@@](Cc1ncc(CC2(C(F)(F)F)CC2)[nH]1)(c1ccc(-n2cccn2)cc1)C(F)(F)F`, for which the Potency entry in assay [1], in assay [2], in assay [3], in assay [4], in assay [5] and in assay [6] was “inactive” in each case.

In the case of `CC(C)n1c(=O)c(C(=O)NC2CC3CCC(C2)N3C[C@@H](O)CN(C)S(C)(=O)=O)cc2ccccc21` (stereo not given in full), the Potency result in assay [1], in assay [2], in assay [3], in assay [4], in assay [5] and in assay [6] was “inactive” in each case.

As to `C[C@H]1[C@H](/C=C/c2ccc(-c3ccccc3C#N)cn2)[C@@H]2[C@@H](C)OC(=O)[C@@H]2C[C@@H]1C`, the Potency result in assay [1], in assay [2], in assay [3], in assay [4], in assay [5] and in assay [6] was “inactive” in each case.

For `O=C(NCc1nc2ccccc2c(=O)n1-c1ccc(F)cc1)Nc1ccc(Cl)c(C(F)(F)F)c1`, the Potency entry in assay [1], in assay [2], in assay [3], in assay [4], in assay [5] and in assay [6] was “inactive” in each case.

Turning to `C=C(C)C1CCC2(C(=O)O)CCC3(C)C(CCC4C5(C)C(C=O)C(O)C(C)(C)C5CCC43C)C12` (stereo not given), the Potency entry in assay [1], in assay [2], in assay [3], in assay [4], in assay [5] and in assay [6] was “inactive” each time.
